In PubChem BioAssay AID624330 (Southern Research Specialized Biocontainment Screening …, 2012) one finds inhibition data, which are given here for 63 compounds.

The whole screen tested about 340,000 compounds, of which about 2,100 (0.62%) were called active.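 Rule for the calls: active = first-screen hits whose inhibition reached a set limit at any dose in the follow-up dose series; inconclusive = inhibition above the set first-screen limit but never retested; inactive = the rest.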 These entries were drawn from the full list. Entries with a potency or affinity are not part of this list.

As a reminder, the inhibition is the change of the read-out against control, counted positive when it falls.

The test deals with Rac GTPase-activating protein 1 (Homo sapiens) (UniProt Q9H0H5). Kind of test: MgcRacGAP GTPase-activating activity inhibitors, confirmation, biochemical, ADP Hunter fluorescence, primary and confirmatory (AID 624330).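 Note: fluorescence reports GDP produced by GAP-driven GTP hydrolysis.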 As to conditions: MgcRacGAP-stimulated Rac1 GTP hydrolysis, at 30 µM, active compounds read high, GST-tagged Rac1 F28L mutant substrate.
Chain of Rac GTPase-activating protein 1 (Homo sapiens) (Q9H0H5 whole entry, looked up): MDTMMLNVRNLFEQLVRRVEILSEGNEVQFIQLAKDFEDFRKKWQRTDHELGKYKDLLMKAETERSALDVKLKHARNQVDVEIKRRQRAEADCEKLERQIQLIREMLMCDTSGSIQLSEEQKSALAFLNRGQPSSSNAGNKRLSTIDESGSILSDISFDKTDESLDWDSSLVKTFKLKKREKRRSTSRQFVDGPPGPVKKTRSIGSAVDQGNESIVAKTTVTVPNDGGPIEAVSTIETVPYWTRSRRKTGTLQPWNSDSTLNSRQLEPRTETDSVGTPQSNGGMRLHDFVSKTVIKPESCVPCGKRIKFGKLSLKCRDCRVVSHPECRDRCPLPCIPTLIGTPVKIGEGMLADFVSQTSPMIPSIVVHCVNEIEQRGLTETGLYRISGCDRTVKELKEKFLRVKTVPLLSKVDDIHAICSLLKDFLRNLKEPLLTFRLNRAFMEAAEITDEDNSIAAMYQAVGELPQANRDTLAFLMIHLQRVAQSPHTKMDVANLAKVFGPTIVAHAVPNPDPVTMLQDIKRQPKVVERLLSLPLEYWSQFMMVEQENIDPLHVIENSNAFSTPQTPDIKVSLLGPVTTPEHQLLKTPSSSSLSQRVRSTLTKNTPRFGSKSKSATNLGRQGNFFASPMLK
Consider `O=c1cc(-c2ccc(Cl)c(Cl)c2)[nH][nH]1`, for which the inhibition is 8.61% (inactive).
The result for `CCCCC(=O)N1C/C=C\C(c2ccc(OC)cc2)N(Cc2ccc(F)cc2)C(=O)C1` (stereo not drawn) reads 8.3% (inactive).
In the case of `COc1ccc(/C=N/Nc2ncc(C(F)(F)F)cc2Cl)cc1OC`, the inhibition was -7.93% (inactive).
Under `Cc1ncc(CO)c(/C=N/Nc2ccc(C(F)(F)F)cn2)c1O` stands 61.5% (inactive); under `FC(F)(F)c1ccc(N/N=C/c2cccnc2)nc1`, 4.55% (inactive); under `COc1cc(/C=N/Nc2ccc(C(F)(F)F)cn2)cc(OC)c1O`, 13% (inactive).
The result for `O=C(O)c1ccc(/C=N/Nc2ccc(C(F)(F)F)cn2)cc1` reads 13.8% (inactive); that for `O=[N+]([O-])c1ccc(NN=Cc2ccc(O)cc2O)nc1`, 24.6% (inactive).
Regarding `Cc1cccc(C(CC(=O)O)NC(=O)C(F)(F)F)c1` (stereo not drawn), the inhibition was 2.11% (inactive).
Under `C=CCN(CC=C)CCCOc1ccc(C)cc1OC` stands 14.4% (inactive); under `Cc1ccc(NS(=O)(=O)c2ccc3c(c2)NC(=O)C(C)C(=O)N3)cc1C` (stereo not drawn), -6.55% (inactive).
With `CCC(Oc1ccccc1C)C(=O)N1CCCN(C)CC1` (stereo not drawn), the inhibition is 3.47% (inactive).
Under `Cc1ccc2nc(-c3ccccc3O)c(Nc3ccc4c(c3)OCCO4)n2c1` stands 11.2% (inactive).
With `Cc1cccc(C)c1Nc1c(-c2ccc(N3CCOCC3)cc2)nc2cnccn12`, the inhibition is 13.6% (inactive).
As to `COc1cc(-c2nc3cnccn3c2Nc2ccc3c(c2)OCCO3)ccc1O`, the inhibition was 15.7% (inactive).
Consider `COc1cc(-c2nc3ccccn3c2/N=C/c2cccc(OC)c2O)ccc1O`, for which the inhibition is 10.6% (inactive).
For `COc1cc(-c2nc3cnccn3c2NC(C)(C)CC(C)(C)C)ccc1O`, the inhibition is 17% (inactive).
The result for `CCOc1cc(-c2nc3ccccn3c2NCC2CCCO2)ccc1O` (stereo not drawn) reads -4.32% (inactive); that for `COc1ccc(OC)c(/C=N/c2c(-c3ccc(O)c(OC)c3)nc3ccccn23)c1`, 4.63% (inactive); that for `COc1cc(-c2nc3cccc(C)n3c2NCC2CCCO2)ccc1O` (stereo not drawn), -43.9% (inactive).
Take `O=C1CC2(CCCC2)C(=O)N1c1ccc(S(=O)(=O)NCC2CC2)cc1Cl`: the inhibition was 5.71% (inactive).
Under `COc1ccc(OCc2nnc(SC3CCOC3=O)n2-c2ccccc2)cc1` (stereo not drawn) stands 11.2% (inactive); under `c1nnc(-c2ccc3c(c2)OCO3)o1`, 12.3% (inactive); under `CC(C)(C)C(=O)NCc1ccc(C(=O)CSc2nnc(C3CC3)n2C2CC2)s1`, 8.51% (inactive).
Under `C[C@]12C(=O)N(c3cccc(Cl)c3)C(=O)N1[C@@H]1c3ccccc3OC[C@@H]1[C@H]2c1ccccc1` stands 6.88% (inactive); under `CCOC(=O)Cc1csc(SCC(=O)NC2CCS(=O)(=O)C2)n1` (stereo not drawn), 0.45% (inactive); under `Cc1cc(-c2ccc(Cl)cc2)n2nc(N)nc2n1`, 8.73% (inactive).
The result for `COc1ccc(C/C(N)=N/OC(C)=O)cc1OC` reads 7.14% (inactive); that for `COc1cc(-c2nc3cnccn3c2Nc2ccc(C(C)C)cc2)ccc1O`, 21.9% (inactive).
Take `COc1cc(-c2nc3cnccn3c2Nc2ccccc2)ccc1O`: the inhibition is 30.3% (inactive).
Under `CCOC(=O)C(C)Sc1nc(-c2ccccc2)nc2ccccc12` (stereo not drawn) stands -2.03% (inactive); under `ON=C1CCCC2CCCCC12` (stereo not drawn), -2.9% (inactive).
`CC(C)CC(=O)NC(c1ccccc1)c1c(O)ccc2ccccc12` (stereo not drawn): the inhibition was 7.84% (inactive).
The result for `CC(C)CNC(=O)CC(c1ccccc1)c1c(O)ccc2ccccc12` (stereo not drawn) reads 10.5% (inactive); that for `CN(Cc1ccccc1F)C(=O)CN1c2cccc3cccc(c23)S1(=O)=O`, 6.24% (inactive); that for `COc1cccc(CNC(=O)CCS(=O)(=O)c2ccc3c(c2)NC(=O)CO3)c1`, 12.4% (inactive).
The result for `CCCn1c(SCC(=O)NNC(=O)c2ccccc2)nnc1-c1cccnc1` reads 12.3% (inactive).
For `O=C(NCCO)c1cc2ccccc2c(=O)s1`, the inhibition was 6.83% (inactive).
On to `O=C(Nc1ccccc1)c1cc2ccccc2c(=O)s1`, for which the inhibition is -4.83% (inactive).
Under `COc1ccc2cc(C(=O)Nc3ccc(Cl)cc3)sc(=O)c2c1OC` stands 7.43% (inactive).
For the compound `COc1ccc2cc(C(=O)Nc3ccc(F)cc3)sc(=O)c2c1OC`, the inhibition was 0.7% (inactive).
Under `CCN1C(=O)[C@H]2[C@H]3CN=C(SCc4ccc(C(=O)OC)cc4)N3[C@@](Cc3ccccc3)(C(=O)OC)[C@H]2C1=O` stands 11.1% (inactive).
The result for `COC(=O)C(Cc1c[nH]c2ccccc12)NC(=O)c1cccc(S(=O)(=O)N2CCCCC2)c1` (stereo not drawn) reads 2.63% (inactive); that for `CCOC(=O)c1ccc(NC(=O)C(=O)NCC2(c3ccc(OC)cc3)CCOCC2)cc1`, 15.5% (inactive).
The result for `CC(C(=O)Nc1ccc(Cl)cc1)N1C(=O)NC2(CCCC2)C1=O` (stereo not drawn) reads 3.21% (inactive).
For the compound `CCN(CC(=O)NCc1ccc(F)cc1)C(=O)CN1CCN(c2cc(Cl)ccc2C)CC1`, the inhibition is 4.22% (inactive).
Consider `Cc1cc(O)c(C=Nc2ccc(N3CCOCC3)cc2)c(C)c1Cl`, for which the inhibition was 24.8% (inactive).
The result for `COc1ccc(N=Cc2ccccc2O)cc1` reads 7.18% (inactive); that for `Cc1ccc(N=Cc2ccc(O)cc2O)cc1F`, 2.37% (inactive).
Regarding `O=[N+]([O-])c1cc(Br)c(O)c(C=Nc2ccc(N3CCOCC3)cc2)c1`, the inhibition was 54.6% (inactive).
With `CCN(CC)c1ccc(C=Nc2ccc(N(C)C)cc2)c(O)c1`, the inhibition is 19.7% (inactive).
With `Oc1ccc(N=Nc2cccc(Cl)c2)cc1C=Nc1ccc(N2CCOCC2)cc1`, the inhibition was 7.02% (inactive).
Under `CCOc1ccc(N=Cc2ccccc2O)cc1` stands 4.12% (inactive).
The result for `Cn1c(O)c(C=Nc2ccc(N3CCOCC3)cc2)c(=O)n(C)c1=S` reads 10.4% (inactive).
Under `CS(=O)(=O)c1ccc(Cl)c(NC(=O)COC(=O)CNC(=O)c2ccccc2)c1` stands 6.09% (inactive); under `O=C(Cc1cccc(F)c1)Nc1ccc2c(c1)CCC2`, 6.98% (inactive).
Regarding `C=C(c1ccccc1Cl)[n+]1ccccc1`, the inhibition is -11.7% (inactive).
Under `N#CCCN(Cc1cccnc1)C(=S)NC(=O)c1ccco1` stands 5.92% (inactive).
For the compound `O=C(OCC(=O)N1CCCC1)c1c(Cl)ccc(Cl)c1Cl`, the inhibition was -3.47% (inactive).
`Cc1nc(C(=O)N(C)C)nn1-c1cc(Cl)ccc1Cl`: the inhibition is 9.33% (inactive).
Take `Cc1ccc(-n2c(C(C)C)nc3oc4ccccc4c(=O)c3c2=O)cc1`: the inhibition is 0.93% (inactive).
For `Oc1ccc(Br)cc1/C=N/N1CCCCC1`, the inhibition is 6.18% (inactive).
Under `Oc1ccc(Br)cc1C=Nc1ccc(Cl)cc1` stands 8.07% (inactive).
